# According to PubChem BioAssay (NCI):
# Compounds without any hit were thinned out: in the full panel of roughly 83,000, 20% have a hit.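 Assay: single dose, 48 h. Readout: percent growth (0 = no net growth; negative = cell death). Active: <10.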 Unmarked numbers belong to inactive results. Calls of active or inactive are those of the source.
# System: T-47D breast
# Test: NCI-60 one-dose screen, 48 h (100 = growth as untreated, 0 = no growth, -100 = all killed)
# Settings: 10 µM unless noted
row,Compound,growth
1,O=C(Nc1ccccc1Cl)OCCN1CCOCC1,101%
2,O=C(/C=C/C12c3ccccc3C(c3ccccc31)C1C(=O)N(c3ccc(Cl)cc3)C(=O)C12)c1ccccn1 (centres undefined),-3.33% (active)
3,CN1CCN(c2ccc(Nc3ncc(Cl)c(NC[C@@H]4CCCO4)n3)cc2)CC1,62.2%
4,Cc1ccc(S(=O)(=O)N(CC[C@@H]2C[C@H]2c2cc3ccccc3o2)C(=O)NC2CCCCC2)cc1,70.9%
5,CCCCCOC(=O)c1ccc(NC(=O)CNCC(C)C)cc1,88.8%
6,Cl.Fc1c[c-]c(-c2ccccn2)c(F)c1.[Pt].c1ccc([PH+](C[PH+](c2ccccc2)c2ccccc2)c2ccccc2)cc1,-56.2% (active)
7,COc1cc(C2C=C(c3cccc(NC(C)=O)c3)Nc3ncnn32)cc(OC)c1OC (centres undefined),64.7%
8,O=C(NCCN1CCC(O)CC1)c1cc2c(o1)C(=O)c1ccccc1C2=O,-44.6% (active)
9,CN(C)CCN1C(=O)c2cccc3c(-c4ccc(-c5nc6c7ccccc7c7ccccc7c6[nH]5)cc4)ccc(c23)C1=O,86.7%
10,CC(/C=N/NC(=O)c1cc(-c2ccco2)[nH]n1)=C\c1ccccc1,96.6%
11,CC(C)N(CCOC(=O)Nc1ccccc1Cl)C(C)C,107%
12,O=C(NCOC(O)C(Cl)(Cl)Cl)NCOC(O)C(Cl)(Cl)Cl (centres undefined),89.5%
13,CCn1c(Sc2nnc(Nc3ccccc3)s2)nc2c1c(=O)n(C)c(=O)n2C,87.2%
14,COc1ccc(-c2nc3sccn3c2/C=C/C(=O)c2c[nH]c3ccccc23)cc1,56.1%
15,CCCCCCNc1cc(C)nc2ccc(OC)cc12,52.1%
16,CNC(=O)c1cc(Oc2ccc3nc(NC(=O)Nc4cc(C(F)(F)F)cc(C(F)(F)F)c4)sc3c2)ccn1,-39.6% (active)
17,N#C/C=C(\c1ccc([N+](=O)[O-])cc1)n1nnc2cc(Cl)c(Cl)cc21,28.5%
18,CCCCCCCSc1ccc(C(=O)O)cc1,107%
19,N[C@@H]1CCC[C@H]1NCCCCN1C(=O)c2cccc3cccc(c23)C1=O,86.3%
20,CCOC(=O)C1C(=O)C=C(c2cnccn2)CC1c1ccc(OC)c(OC)c1 (centres undefined),83.5%

row,Compound,growth
1,CCN(CC)CCOC(=O)N1c2ccccc2Sc2ccccc21,94%
2,CCCN1CCN(c2ccc3nc(-c4ccc5nc(-c6ccc(OCC)c(OCC)c6)[nH]c5c4)[nH]c3c2)CC1,10.7%
3,COc1ccccc1NC(=O)Nc1ccc(-c2nc3ccccc3o2)cc1,68.1%
4,COc1ccc(/C=C2\COc3ccc(O)c(O)c3C2=O)c(OC)c1,48%
5,NC(=O)c1c(NC(=O)c2ccc(C(F)(F)F)cc2Cl)sc2c1CCC(=O)C2,-21.2% (active)
6,COc1ccc(/C(C)=C(\c2ccc(Cl)cc2)c2ccc(OCCN(C)C)cc2)cc1F,77.3%
7,O=S(=O)(Cc1ccccc1)c1nc2ccccc2s1,76.4%
8,O=C1NC(=S)S/C1=C\N1N=C(c2ccc(Cl)cc2)CC1c1ccc(F)cc1 (centres undefined),72.2%
9,CC(=O)NCC(=O)Nc1ccc(-c2nnc3ccccn23)nc1.CC(=O)NCC(=O)Nc1ccc(-c2nnc3ccccn23)nc1.[Pt+2],105%
10,COc1ccc(-n2sc(=O)n(Cc3ccc(COC(=O)C(C)c4ccc(CC(C)C)cc4)cc3)c2=O)cc1 (centres undefined),10.6%
11,C=C(C)C1CCC(=C)C2CCC3(C)OC12/C=C(/COC(C)=O)CCC3O (centres undefined),112%
12,CCN(CCO)CC(=O)c1cc(Cl)cc(Cl)c1Cl,84%
13,CNC=O,98.3%
14,O=[N+]([O-])c1ccc(-c2cc3c(Nc4ccc(OCc5cccc(Cl)c5)c(Cl)c4)ncnc3s2)cc1,58.9%
15,Cc1nn(Cc2ccccc2)cc1C(=O)Nc1sc2c(c1C(N)=O)CCC(=O)C2,10.5%
16,CCOC(=O)c1c2c(c(C)n1C)-c1nn(Cc3ccc(OC)cc3)cc1CC2,64.4%
17,Cc1nc(Nc2ccc(NC(=S)Nc3ccccc3)cc2)c2ccccc2n1,87.6%
18,CCC(C)NCc1ccccc1 (centres undefined),89.4%
19,O=C(Nc1ccc(N2CCCCC2)c(Cl)c1)c1ccc(Br)o1,63%
